Test results from paper PMC11062922 (Nature Chemical Biology, 2023).

What was measured:
ADCK5 = conditions: read-out: apparent Kd; compound concentrations:100 nM and 1000 nM (sheet 'Lestaurtinib' of Supplementary Table 1),run:Lestaurtinib_02443_R1,Plate:MR009; n = 1
BMPR1B = conditions: read-out: apparent Kd; compound concentrations:100 nM and 1000 nM (sheet 'Lestaurtinib' of Supplementary Table 1),run:Lestaurtinib_02496_R2,Plate:MR013; n = 1
CSNK2A1;CSNK2A3 = conditions: read-out: apparent Kd; compound concentrations:100 nM and 1000 nM (sheet 'Lestaurtinib' of Supplementary Table 1),run:Lestaurtinib_02422_R1,Plate:MR006; n = 1
DAPK3 = conditions: read-out: apparent Kd; compound concentrations:100 nM and 1000 nM (sheet 'Lestaurtinib' of Supplementary Table 1),run:Lestaurtinib_02443_R1,Plate:MR009; n = 1
GRK6 = conditions: read-out: apparent Kd; compound concentrations:100 nM and 1000 nM (sheet 'Lestaurtinib' of Supplementary Table 1),run:Lestaurtinib_02339_R2,Plate:MR001; n = 1
GSK3A = conditions: read-out: apparent Kd; compound concentrations:100 nM and 1000 nM (sheet 'Lestaurtinib' of Supplementary Table 1),run:Lestaurtinib_02487_R1,Plate:MR012; n = 1
GSK3B = conditions: read-out: apparent Kd; compound concentrations:100 nM and 1000 nM (sheet 'Lestaurtinib' of Supplementary Table 1),run:Lestaurtinib_02487_R1,Plate:MR012; n = 1
HCK = conditions: read-out: apparent Kd; compound concentrations:100 nM and 1000 nM (sheet 'Lestaurtinib' of Supplementary Table 1),run:Lestaurtinib_02422_R1,Plate:MR006; n = 1
HSP90B1 = conditions: read-out: apparent Kd; compound concentrations:100 nM and 1000 nM (sheet 'Lestaurtinib' of Supplementary Table 1),run:Lestaurtinib_02606_R3,Plate:MR019; n = 1
LCK = conditions: read-out: apparent Kd; compound concentrations:100 nM and 1000 nM (sheet 'Lestaurtinib' of Supplementary Table 1),run:Lestaurtinib_02487_R1,Plate:MR012; n = 1
LYN = conditions: read-out: apparent Kd; compound concentrations:100 nM and 1000 nM (sheet 'Lestaurtinib' of Supplementary Table 1),run:Lestaurtinib_02487_R1,Plate:MR012; n = 1
MAP4K3 = conditions: read-out: apparent Kd; compound concentrations:100 nM and 1000 nM (sheet 'Lestaurtinib' of Supplementary Table 1),run:Lestaurtinib_03172_R3,Plate:MR031; n = 1
MAPK14 = conditions: read-out: apparent Kd; compound concentrations:100 nM and 1000 nM (sheet 'Lestaurtinib' of Supplementary Table 1),run:Lestaurtinib_02422_R1,Plate:MR006; n = 1
MERTK = conditions: read-out: apparent Kd; compound concentrations:100 nM and 1000 nM (sheet 'Lestaurtinib' of Supplementary Table 1),run:Lestaurtinib_02766_R2,Plate:MR027; n = 1
MET = conditions: read-out: apparent Kd; compound concentrations:100 nM and 1000 nM (sheet 'Lestaurtinib' of Supplementary Table 1),run:Lestaurtinib_02724_R1,Plate:MR021; n = 1
PRKACG = conditions: read-out: apparent Kd; compound concentrations:100 nM and 1000 nM (sheet 'Lestaurtinib' of Supplementary Table 1),run:Lestaurtinib_02422_R1,Plate:MR006; n = 1
PRKAR2A = conditions: read-out: apparent Kd; compound concentrations:100 nM and 1000 nM (sheet 'Lestaurtinib' of Supplementary Table 1),run:Lestaurtinib_02364_R2,Plate:MR002; n = 1
PRKDC = conditions: read-out: apparent Kd; compound concentrations:100 nM and 1000 nM (sheet 'Lestaurtinib' of Supplementary Table 1),run:Lestaurtinib_02422_R1,Plate:MR006; n = 1
RPS6KB1 = conditions: read-out: apparent Kd; compound concentrations:100 nM and 1000 nM (sheet 'Lestaurtinib' of Supplementary Table 1),run:Lestaurtinib_02766_R3,Plate:MR027; n = 1
SIK2 = test system: SIK2; design: species or system human, MV4-11 + K-562 + COLO205 + SK-N-BE2 + OVCAR-8; conditions: read-out: apparent Kd; compound concentrations: 100 nM and 1000 nM (sheet 'Samples'), CATDS: 1; n = 1

Compound	potency estimated from few doses (ADCK5) [nM]	potency estimated from few doses (BMPR1B) [nM]	potency estimated from few doses (CSNK2A1;CSNK2A3) [nM]	potency estimated from few doses (DAPK3) [nM]	potency estimated from few doses (GRK6) [nM]	potency estimated from few doses (GSK3A) [nM]	potency estimated from few doses (GSK3B) [nM]	potency estimated from few doses (HCK) [nM]	potency estimated from few doses (HSP90B1) [nM]	potency estimated from few doses (LCK) [nM]	potency estimated from few doses (LYN) [nM]	potency estimated from few doses (MAP4K3) [nM]	potency estimated from few doses (MAPK14) [nM]	potency estimated from few doses (MERTK) [nM]	potency estimated from few doses (MET) [nM]	potency estimated from few doses (PRKACG) [nM]	potency estimated from few doses (PRKAR2A) [nM]	potency estimated from few doses (PRKDC) [nM]	potency estimated from few doses (RPS6KB1) [nM]	potency estimated from few doses (SIK2) [nM]
Lestaurtinib	2240	737	1810	1580	2090	175	295	1300	979	550	808	2110	1150	1410	2150	769	979	1210	1570	–
NS(=O)(=O)c1cccc(-c2cc3ccncc3cc2OCc2ccccc2)c1 [GSK980961A]	–	–	–	–	–	–	–	–	–	–	–	–	–	–	–	–	–	–	–	1600
